Our source for the outcome and AC50 values is PubChem BioAssay (EPA / NIEHS).

Results filed as inconclusive are left out. Active and inactive are the calls of the source. How the source made its calls, unless noted: active means hit-call score of the fitted dose curve at least 0.9, where 1 is the maximum; inconclusive means response in the unintended direction; inactive means score below 0.9.

The target of assay [1] is Cellular tumor antigen p53 (Homo sapiens) (UniProt P04637). The experiment in a line: TOX21_p53_BLA_p2_ratio: Tox21 HCT-116 p53 Agonism Beta-lactamase Assay, Ratio, Phase 2 (AID 2283592). The method in brief:
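An inducible beta-lactamase reporter in HCT116 cells signals p53 pathway activation. After 16 h chemical exposure at 37C, cells load CCF4-AM substrate for 2 h at room temperature; activity is the cleaved/uncleaved emission ratio relative to DMSO.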

For assay [2] the target is unchanged. The experiment in a line: TOX21_p53_BLA_p4_ratio: Tox21 HCT-116 p53 Agonism Beta-lactamase Assay, Ratio, Phase 4 (AID 2283601). The method in brief: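 HCT-116 p53 beta-lactamase reporter cells (4000/well) preincubated 5 h, then compound (217-fold dilution of DMSO stock) for 16 h at 37C. CCF4-AM substrate added 2 h at room temperature; 460/530 nm emission ratio fitted upward versus DMSO.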

A short description of assay [3]: TOX21_p53_BLA_p3_viability: Viability Assessment in the Tox21 HCT-116 p53 Agonism Beta-lactamase Assay, Phase 3 (AID 2283593).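 Further: cells exposed to compound for 16 h before reading.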 The method in brief:
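HCT116 cells, 4000/well, dosed 5 h after plating by pin transfer (217-fold dilution from DMSO stock) and incubated 16 h at 37C, 5% CO2. Viability read as ATP luminescence with CellTiter-Glo after 30 min at room temperature.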

Assay [4] deals with Cellular tumor antigen p53 (Homo sapiens) (UniProt P04637). The experiment in a line: TOX21_p53_BLA_p3_ratio: Tox21 HCT-116 p53 Agonism Beta-lactamase Assay, Ratio, Phase 3 (AID 2283596). The method in brief: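 HCT116 p53-bla cells (4000/well) given compound in DMSO (217-fold dilution) after 5 h, incubated 16 h at 37C. CCF4-AM substrate 2 h at room temperature; 460/530 nm emission ratio, gain fitted against DMSO.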

Assay [5] in a line: TOX21_p53_BLA_p4_viability: Viability Assessment in the Tox21 HCT-116 p53 Agonism Beta-lactamase Assay, Phase 4 (AID 2283597).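 Further: hits lower the luminescence signal meaning cytotoxicity.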 The method in brief:
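Compound exposure of HCT116 cells lasts 16 h at 37C, 5% CO2, with DMSO stocks diluted 217-fold. Cellular ATP is then quantified by CellTiter-Glo luminescence after 30 min at room temperature.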

Assay [6] deals with Cellular tumor antigen p53 (Homo sapiens) (UniProt P04637). As to the kind of experiment: TOX21_p53_BLA_p5_ratio: Tox21 HCT-116 p53 Agonism Beta-lactamase Assay, Ratio, Phase 5 (AID 2283599). In short, it runs like this: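 HCT-116 p53-bla cells (4000/well) plated 5 h, dosed with compound (217-fold DMSO dilution) for 16 h at 37 C; CCF4-AM substrate 2 h at room temperature. Activity is the 460/530 nm emission ratio (405 nm excitation), fitted in gain-of-signal direction versus DMSO.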

A short description of assay [7]: TOX21_p53_BLA_p5_viability: Viability Assessment in the Tox21 HCT-116 p53 Agonism Beta-lactamase Assay, Phase 5 (AID 2283600). In short, it runs like this:
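Counter-readout for cytotoxicity: ATP-dependent luminescence from CellTiter-Glo, read in the beta-lactamase wells after 30 min at RT, following a 16 h compound exposure at 37C.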

The target of assay [8] is Thyroid hormone receptor alpha (Rattus norvegicus) + Thyroid hormone receptor beta (Rattus norvegicus) (UniProt P18113+P63059). As to the kind of experiment: TOX21_TR_LUC_GH3_Antagonist_Followup: Tox21 GH3 Thyroid Hormone Receptor Antagonism Luciferase Follow-Up Assay (AID 2283942). In short, it runs like this:
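Antagonist mode: GH3 cells seeded 1,500/well, compounds at 15 concentrations (92 uM to 5nM final) plus T3 at 1.0 nM final, 24 h at 37C. Luciferase read with ONE-Glo after 30 min at room temperature.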

For another assay, the target named is THRA (gene 7067) (UniProt P10827). As to the kind of experiment: TOX21_TRA_COA_Antagonist_Followup_ratio: Tox21 Thyroid Hormone Receptor alpha Antagonism through Coactivator Recruitment Follow-Up Assay, Ratio (AID 2283953). The method in brief:
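520:495 nm emission ratio (excitation 340 nm) reports fluorescein-SRC-2 peptide recruitment to GST-TRα LBD by TR-FRET with Tb anti-GST antibody. Values were normalized to DMSO (0%) and T3 control wells (100%); loss of signal indicated antagonism.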

In another assay the target is THRB (gene 7068) (UniProt P10828). As to the kind of experiment: TOX21_TRB_COA_Antagonist_Followup_ratio: Tox21 Thyroid Hormone Receptor beta Antagonism through Coactivator Recruitment Follow-Up Assay, Ratio (AID 2283967). The method in brief:
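Cell-free TR-FRET: GST-TRb LBD (5.0 nM) with fluorescein-SRC-2 peptide (200 nM) and Tb anti-GST antibody (2 nM), 0.10% BSA. 520:495 nm emission ratio normalized to DMSO (0%) and T3 (100%).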

Assay [9] deals with Retinoic acid receptor RXR-alpha (Homo sapiens) (UniProt P19793). As to the kind of experiment: TOX21_TR_RXR_BLA_Antagonist_Followup_ratio: Tox21 Thyroid Hormone Receptor beta Retinoid X Receptor alpha (RXRa) Antagonism Beta-lactamase (BLA) Follow-Up Assay, Ratio (AID 2283972). In short, it runs like this: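 Antagonist mode used GAL4 UAS-driven beta-lactamase in HEK293T cells expressing RXRa, treated for 16 h with compound concentration series. Activity was taken from the blue/green (460:530 nm) ratio of cleaved to uncleaved substrate.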

Assay [10] deals with PGR (gene 5241) (UniProt P06401). The experiment in a line: TOX21_PR_BLA_Followup_Agonist_ratio: Tox21 HEK293 Progesterone Receptor (PR) Agonism Beta-lactamase Follow-Up Assay, Ratio (AID 2283933). The method in brief:
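HEK293T PR-UAS-bla, 2% CS-FBS; 6 hr preincubation, cpd/DMSO pinned, 16 hr 37C/5% CO2; LiveBLAzer B/G 2 hr RT; FRET ch2/ch1 ratio, agonist direction vs DMSO. Viability by CellTiter-Glo in same wells.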

For assay [11] the target is unchanged. As to the kind of experiment: TOX21_PR_BLA_Followup_Antagonist_ratio: Tox21 HEK293 Progesterone Receptor (PR) Antagonism Beta-lactamase Follow-Up Assay, Ratio (AID 2283934). In short, it runs like this: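 HEK293T PR-UAS-bla, 2% CS-FBS; 6 hr plating, then cpd + R5020 (1 nM final), 16 hr 37C/5% CO2. B/G FRET substrate 2 h RT. Ratio ch2/ch1 vs DMSO; CellTiter-Glo viability multiplexed, autofluorescence checked.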

A short description of assay [12]: TOX21_PR_BLA_Followup_Agonist_viability: Viability Assessment in the Tox21 HEK293 Progesterone Receptor (PR) Agonism Beta-lactamase Follow-Up Assay (AID 2283935).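 Further: cells exposed to compound for 16 hr at 37 °C; signal loss means lower viability so actives are cytotoxic.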 The method in brief:
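HEK293T PR-UAS-bla, 3,000 cells/well, 2% CS-FBS; 6 hr pre-incubation; cpd in DMSO, 16 hr 37C; LiveBLAzer 2 hr RT, then CellTiter-Glo 30 min RT, luminescence. Decrease = lost viability.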

Assay [13] addresses PGR (gene 5241) (UniProt P06401). The experiment in a line: TOX21_PR_LUC_Followup_Agonist: Tox21 HEK293 Progesterone Receptor (PR) Agonism Luciferase Follow-Up Assay (AID 2283937; active means hit-call score of the fitted dose curve at least 0.9, where 1 is the maximum; inactive means score below 0.9). In short, it runs like this:
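Cells: HEK293-PR-A-luc, 3,000/well, 10% charcoal-stripped FBS assay medium. Compound added after 5 h; 16 h, 37C, 0% CO2. ONE-Glo luciferase, luminescence. Positive fit vs DMSO.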

Assay [14] has the same target. The experiment in a line: TOX21_PR_LUC_Followup_Antagonist: Tox21 HEK293 Progesterone Receptor (PR) Antagonism Luciferase Follow-Up Assay (AID 2283938).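 Further: curve fitted upward as signal gain over DMSO baseline despite antagonist label.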 The method in brief: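 A follow-up to the PR bla screen using HEK293-PR-A-luc cells, multiplexed with cell viability to flag cytotoxicity. Reporter luminescence after 16 h compound exposure was analysed relative to DMSO.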

The nature of assay [15]: TOX21_PR_LUC_Followup_Antagonist_viability: Viability Assessment in the Tox21 HEK293 Progesterone Receptor (PR) Antagonism Luciferase Follow-Up Assay (AID 2283940). The method in brief: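 Multiplexed viability counter-screen: after 5 days in charcoal-stripped-FBS medium, HEK293-PR-A-luc cells are plated, pinned with DMSO-dissolved compounds for 16 h at 37C, and ATP content is quantified luminescently via CellTiter-Glo.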

Assay [16] in a line: TOX21_PR_LUC_Followup_Agonist_viability: Viability Assessment in the Tox21 HEK293 Progesterone Receptor (PR) Agonism Luciferase Follow-Up Assay (AID 2283941).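 Further: loss of signal means cytotoxicity so actives lower viability.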 The method in brief: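 Cells were kept 5 days in charcoal-stripped serum medium before plating HEK293-PR-A-luc at 3,000 cells/well. After 5 h they received DMSO-dissolved compound and incubated 16 h at 37C. Viability was taken from CellTiter-Glo ATP luminescence.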

Chain of PGR (gene 5241) (P06401 whole entry, looked up): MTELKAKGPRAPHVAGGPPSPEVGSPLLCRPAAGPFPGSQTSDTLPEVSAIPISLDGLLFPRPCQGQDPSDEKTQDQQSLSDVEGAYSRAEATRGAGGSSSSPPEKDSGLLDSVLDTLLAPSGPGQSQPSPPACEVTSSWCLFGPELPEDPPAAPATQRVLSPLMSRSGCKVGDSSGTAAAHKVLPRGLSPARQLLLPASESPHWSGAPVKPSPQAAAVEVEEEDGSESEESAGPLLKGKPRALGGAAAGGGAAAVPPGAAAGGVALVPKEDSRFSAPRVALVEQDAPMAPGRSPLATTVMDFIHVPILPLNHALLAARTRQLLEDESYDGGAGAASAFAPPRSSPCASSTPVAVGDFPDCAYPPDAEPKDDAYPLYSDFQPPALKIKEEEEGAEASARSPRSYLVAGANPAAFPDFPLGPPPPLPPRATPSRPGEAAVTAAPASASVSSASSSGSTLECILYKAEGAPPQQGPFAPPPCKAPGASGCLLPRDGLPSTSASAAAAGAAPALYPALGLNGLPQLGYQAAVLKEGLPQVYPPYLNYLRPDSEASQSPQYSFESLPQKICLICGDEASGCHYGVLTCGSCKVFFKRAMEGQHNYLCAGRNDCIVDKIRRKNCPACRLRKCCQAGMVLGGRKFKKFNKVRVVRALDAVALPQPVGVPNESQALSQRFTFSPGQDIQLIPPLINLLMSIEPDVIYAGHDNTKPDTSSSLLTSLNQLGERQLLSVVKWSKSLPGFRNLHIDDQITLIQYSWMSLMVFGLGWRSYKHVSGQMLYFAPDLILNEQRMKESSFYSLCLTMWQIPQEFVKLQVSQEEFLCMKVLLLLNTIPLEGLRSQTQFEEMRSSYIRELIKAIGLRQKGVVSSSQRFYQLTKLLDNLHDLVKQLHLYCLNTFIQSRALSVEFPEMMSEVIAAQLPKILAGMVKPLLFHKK
Chain of Cellular tumor antigen p53 (Homo sapiens) (P04637 whole entry, looked up): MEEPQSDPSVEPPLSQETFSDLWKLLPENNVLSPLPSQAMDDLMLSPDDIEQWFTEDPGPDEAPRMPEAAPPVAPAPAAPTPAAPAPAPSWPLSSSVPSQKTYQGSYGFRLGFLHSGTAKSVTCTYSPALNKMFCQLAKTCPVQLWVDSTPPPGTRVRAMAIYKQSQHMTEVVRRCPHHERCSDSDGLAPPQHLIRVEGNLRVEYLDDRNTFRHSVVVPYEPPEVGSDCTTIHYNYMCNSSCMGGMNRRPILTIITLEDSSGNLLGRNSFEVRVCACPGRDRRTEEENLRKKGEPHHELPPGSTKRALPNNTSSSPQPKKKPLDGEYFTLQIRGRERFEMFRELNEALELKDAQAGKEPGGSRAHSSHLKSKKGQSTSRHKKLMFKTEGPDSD
Chain of THRB (gene 7068) (P10828 whole entry, looked up, the tested form may be a part): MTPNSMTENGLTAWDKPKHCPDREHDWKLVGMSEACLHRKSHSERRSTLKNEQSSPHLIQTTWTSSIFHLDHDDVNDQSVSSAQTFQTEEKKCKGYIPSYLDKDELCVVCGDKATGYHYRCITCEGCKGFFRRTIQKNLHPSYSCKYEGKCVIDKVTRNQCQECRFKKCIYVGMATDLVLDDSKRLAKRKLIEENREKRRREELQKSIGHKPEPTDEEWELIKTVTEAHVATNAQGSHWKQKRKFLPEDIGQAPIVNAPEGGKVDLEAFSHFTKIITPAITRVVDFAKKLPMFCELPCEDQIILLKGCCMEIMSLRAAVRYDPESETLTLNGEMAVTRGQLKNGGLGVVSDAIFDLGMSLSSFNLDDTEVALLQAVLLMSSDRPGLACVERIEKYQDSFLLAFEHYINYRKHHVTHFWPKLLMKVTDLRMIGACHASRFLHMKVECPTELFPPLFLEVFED
Chain of Retinoic acid receptor RXR-alpha (Homo sapiens) (P19793 whole entry, looked up, the tested form may be a part): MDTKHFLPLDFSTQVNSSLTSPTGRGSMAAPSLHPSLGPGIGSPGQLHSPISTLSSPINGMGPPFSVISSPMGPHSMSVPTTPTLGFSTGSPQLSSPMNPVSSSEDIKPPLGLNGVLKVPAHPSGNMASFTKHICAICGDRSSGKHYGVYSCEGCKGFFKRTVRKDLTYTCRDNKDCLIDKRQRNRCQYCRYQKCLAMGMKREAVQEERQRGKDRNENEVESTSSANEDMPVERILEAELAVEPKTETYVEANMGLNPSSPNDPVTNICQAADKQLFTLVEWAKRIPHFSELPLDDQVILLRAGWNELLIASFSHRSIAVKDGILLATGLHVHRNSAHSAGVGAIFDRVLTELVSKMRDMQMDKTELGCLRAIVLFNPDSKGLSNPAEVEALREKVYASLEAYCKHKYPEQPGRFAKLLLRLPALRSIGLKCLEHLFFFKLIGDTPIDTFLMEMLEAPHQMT
Chain of THRA (gene 7067) (P10827 whole entry, looked up, the tested form may be a part): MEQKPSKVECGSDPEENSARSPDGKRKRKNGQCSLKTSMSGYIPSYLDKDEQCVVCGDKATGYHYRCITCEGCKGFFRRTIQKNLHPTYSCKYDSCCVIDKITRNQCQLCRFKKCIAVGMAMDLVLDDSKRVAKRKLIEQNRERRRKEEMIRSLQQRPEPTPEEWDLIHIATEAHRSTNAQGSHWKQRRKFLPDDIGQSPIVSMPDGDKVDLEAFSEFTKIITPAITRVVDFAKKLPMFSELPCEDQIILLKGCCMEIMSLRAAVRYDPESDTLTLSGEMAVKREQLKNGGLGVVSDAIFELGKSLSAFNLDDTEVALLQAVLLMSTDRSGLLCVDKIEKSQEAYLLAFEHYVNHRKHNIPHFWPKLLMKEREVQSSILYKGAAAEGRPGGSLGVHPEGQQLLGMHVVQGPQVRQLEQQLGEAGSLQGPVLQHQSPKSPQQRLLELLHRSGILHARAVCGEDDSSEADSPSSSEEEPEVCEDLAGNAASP

Take `CC1(c2ccccc2)OC(C(=O)O)=CC1=O` (stereo unspecified): the outcome in [1] and in [2] was inactive.
Consider `CCOc1ccccc1N`, for which the outcome in [1] and in [2] was inactive.
For `CC(COc1ccccc1)NC(C)C(O)c1ccc(O)cc1` (stereo unspecified), the outcome in assay [1] and in assay [2] was inactive.
In the case of `COC(=O)NN`, the compound was called inactive in assay [3], in assay [4], in [5], in assay [6] and in [7].
`O=CC1CC=CCC1` (stereo unspecified): the result in assay [1] and in [2] was inactive.
Take `C=C(C)C(=O)OCCCCCCCC(C)C`: the compound was classed as inactive in assay [3], in assay [4], in assay [5] and in assay [6].
On to `O=C(NCCCN1CCOCC1)c1ccc(Cl)cc1`, for which the result in assay [1] and in assay [2] was inactive.
Usually AC50 stands for the midpoint of the concentration-response curve, whichever way the signal moves. Regarding `NC(=O)C1(N2CCCCC2)CCN(CCCC(=O)c2ccc(F)cc2)CC1`, the AC50 in [3] is 36.2 µM (active). The result in assay [4], in assay [5] and in assay [6] was inactive.
For the compound `COc1ccc2c(c1)C(=O)N(CCc1ccc(S(=O)(=O)NC(=O)NC3CCCCC3)cc1)C(=O)C2(C)C`, the result in assay [1] and in [2] was inactive.
`CCCN(CCC)C(=O)C(CCC(=O)O)NC(=O)c1ccccc1` (stereo unspecified): the result in assay [1], in assay [7] and in assay [2] was inactive.
`CC(C)(C)CC(C)(C)c1ccc(Nc2ccc(C(C)(C)CC(C)(C)C)cc2)cc1`: in assay [3], the result was inactive.
As to `CC(COc1ccccc1)NN` (stereo unspecified), the outcome in assay [1] and in assay [2] was inactive.
For the compound `Cc1ccc(Cl)cc1Cl`, the result in assay [3] and in [4] was inactive.
Consider `CCN(CC)CCOC(=O)C(c1ccccc1)C1CCCCC1` (stereo unspecified), for which the result in assay [1] and in assay [2] was inactive.
As for `O=C1OC(OC(=O)c2cccnc2Nc2cccc(C(F)(F)F)c2)c2ccccc21` (stereo unspecified), the result (in assay [1]; in assay [7]; in [2]; in assay [8]; with THRA (gene 7067); in the assay with THRB (gene 7068)) was inactive. The result in assay [9] was inactive.
As for `CN1CC[C@H](c2c(O)cc(O)c3c(=O)cc(-c4ccccc4Cl)oc23)[C@H](O)C1`, the outcome (in [1]; in assay [2]; in the assay with PGR (gene 5241) [10]; in [12]; in the assay with PGR (gene 5241) [13]; in assay [15]) was inactive. Further, in [16], the compound was classed as inactive. Also, the concentration at half-maximal activity (AC50) in the assay with PGR (gene 5241) [11] is 0.206 µM (active); with PGR (gene 5241) [14] it was 0.565 µM (active).
